Cruzain inh Det = inhibitors of Trypanosoma cruzi cruzain with detergent; purified cruzain, Z-FR-AMC fluorescence, 0.01% Triton; Potency, µM, for the others: max response, negative = inhibition, usual class: inhibitors; P25779; 200,000 compounds, 0.43% hits; active means well fitted curve in the direction sought with a large enough effect; inconclusive means small, poorly fitted or top-dose-only effect, or another doubt; inactive means no such curve, though single readings can be large; an effect the other way counts as inactive or inconclusive;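 further: potency means the concentration at half of the fitted maximal effect; plate controls were neutral wells for no effect and buffer without enzyme for full effect; nearly all actives have a fitted effect of over 40% in size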
Target sequence (P25779 123-467 limits assumed): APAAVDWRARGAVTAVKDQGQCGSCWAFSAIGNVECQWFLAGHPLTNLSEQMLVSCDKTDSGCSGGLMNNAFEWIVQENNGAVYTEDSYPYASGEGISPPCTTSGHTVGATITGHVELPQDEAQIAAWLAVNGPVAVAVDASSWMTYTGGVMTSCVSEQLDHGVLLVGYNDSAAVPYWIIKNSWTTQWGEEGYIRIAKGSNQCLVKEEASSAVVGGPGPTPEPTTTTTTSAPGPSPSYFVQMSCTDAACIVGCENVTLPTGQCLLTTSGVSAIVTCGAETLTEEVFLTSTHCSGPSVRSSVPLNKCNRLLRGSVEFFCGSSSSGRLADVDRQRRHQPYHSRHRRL
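Cruzain (1.5 nM) preincubated 15 min at RT with compound in 100 mM sodium acetate pH 5.5, 5 mM DTT, 0.01% Triton X-100. Reaction started with 2 uM Z-FR-AMC; AMC fluorescence (ex 360/em 450 nm) change over 60 s gave rate.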
NS1 inh = influenza NS1 inhibition; Potency, µM (doses to about 46.1 µM), for the others: at the top dose activity, positive = more growth; 270,000 compounds, 0.4% hits; AID 2326; further: potency means the concentration at half of the fitted maximal effect; actives are rising curves; nearly all actives have a fitted effect of over 50% in size
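OD600 was taken as the measure of yeast growth restored by compound in an NS1-expressing S. cerevisiae strain. Cells had been washed out of glucose medium and diluted 1:100 into galactose -URA medium, pH 6.0.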
Cruzain noTriton = inhibitors of Trypanosoma cruzi cruzain without detergent; 200,000 compounds, 2.3% hits; Potency, µM, without a hit: max response, negative = inhibition, most hits filed as inhibitors; P25779; purified cruzain, Z-FR-AMC fluorescence, no detergent; active means well fitted curve in the direction sought with a large enough effect; inconclusive means small, poorly fitted or top-dose-only effect, or another doubt; inactive means no such curve, though single readings can be large; an effect the other way counts as inactive or inconclusive;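 further: potency means the concentration at half of the fitted maximal effect; plate controls were enzyme without inhibitor for no effect and buffer without enzyme for full effect; nearly all actives have a fitted effect of over 40% in size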
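Purified cruzain at 1.5 nM, pre-incubated 15 min with compound at room temperature in 100 mM sodium acetate pH 5.5, 5 mM DTT, 0.00005% Triton X-100. Reaction started with 2 uM Z-FR-AMC; AMC fluorescence increase over 60 s gives rate.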
Flu NS1 inh = influenza NS1 function inhibition validation; AID 492980; 1,400 tested, under 10 active; influenza NS1 function cell assay, 15-point titration; shares compounds with NS1 inh; activity change, negative = inhibition, % at 32.9 µM; further: 0% is about no effect
PR8 titer = influenza NS1 inhibitors: inhibition of influenza A/PR/8/34 replication; shares compounds with NS1 inh; MDCK infected influenza A/PR/8/34, virus titer TCID50; hits give low values; virus titer (log TCID50), log10 TCID50 at 5 µM; 95 compounds, 30% hits; call rule not given here
The depositor's hits bear a star; ? = inconclusive; . = not tested or not shown. Shown is part of a subset that was picked to be rich in hits. Unless noted, the call rests on the fitted dose curve.

SMILES	Cruzain inh Det	NS1 inh	Cruzain noTriton	Flu NS1 inh	others
CCOC(=O)Cc1csc(N/N=C/c2ccccc2)n1	-7%	-4%	1%	.
NC(=O)[C@@H]1CC2(CC(c3cccc(NC(=O)CC(c4ccccc4)c4ccccc4)c3)=NO2)CN1C(=O)c1ccc(Cl)cc1 (stereo not given in full)	.	4µM*	.	0
CCCc1ccc(OCc2ccc(C(=O)Nc3ccccc3C(=O)OC)o2)cc1	-5%	.	?	.
O=C(NCCCO)C(=O)NCC(c1ccc2c(c1)OCO2)N1CCN(c2ccc(F)cc2)CC1 (stereo not given)	.	2.2µM*	.	-21
CC(=O)O[C@H]1CC[C@@]2(C)[C@@H](CC[C@H]3[C@H]2CC(=O)[C@@]2(C)[C@@H]3C[C@H]3CC(C)=CC(=O)[C@H]32)C1	-7%	-13%	-6%	.
CCCN(CCC)C1=N/C(=C\c2ccco2)C(=O)N1c1ccccc1	-11%	1.1µM*	-3%	0
COc1ccc(-c2nc(NC(=O)C3CC(=O)N(c4ccc5c(c4)OCCO5)C3)sc2C)cc1 (stereo not given)	-5%	11µM*	2%	7
c1ccc(C[N+]23CN4CN(CN(C4)C2)C3)cc1	1%	-3%	8%	.
COc1ccc(COc2cc(-c3cccc(OC)c3)nc3ccc(N)cc23)cc1	0%	4.5µM*	?	-4
NC(=O)[C@@H]1[C@@H]2C(=O)N(c3ccc(F)cc3)C(=O)[C@@H]2[C@H]2C=Cc3ccccc3N21	.	9%	.	.
N#CC1=C(S)N=C(N)C(c2nc(-c3ccccc3)cs2)C12CCCCC2 (stereo not given)	0%	11µM*	0%	18
O=C(O)COc1ccccc1/C=N/NC(=O)CSc1nnc(SCc2cccc3ccccc23)s1	.	3.5µM*	.	-29	PR8 titer=7.5*
Clc1ccc(-c2nnc3sc(-c4ccc(Br)o4)nn23)cc1	2%	11%	?	.
O=c1c2ccccc2nc(SCc2ccc([N+](=O)[O-])cc2)n1-c1ccccc1	0%	14%	?	.
Cc1ccc(S(=O)(=O)N(C)c2cc(S(=O)(=O)N3CCC(C)CC3)c(C)cc2C)cc1	1%	11µM*	-3%	10
CCN1CCN(C(=O)/C(=C/c2cccs2)NC(=O)c2ccc(C)c(C)c2)CC1	.	12%	.	.
Cc1ccc(-n2c3c(cc(C(=O)NCc4ccco4)c2=O)C(=O)CC(C)(C)C3)cc1	-5%	1.1µM*	?	-8
COc1ccc(NS(=O)(=O)c2ccc(OC)c(NC(=O)CCC3CCCC3)c2)cc1	-5%	?	0%	7
CCCCc1nn2c(=O)cc(COC(=O)c3ccco3)nc2s1	-3%	.	-8%	.
CC(=O)c1ccc(S(=O)(=O)N2CCN(S(=O)(=O)c3ccccc3C(F)(F)F)CC2)cc1	.	12%	.	.
Cc1cc2cc(CNC(=O)c3ccc(S(=O)(=O)N4CCCCC4)cc3)ccc2[nH]1	-11%	11µM*	?	18
CCOc1ccc(NC(=S)N(CCc2c(C)[nH]c3ccc(C)cc23)Cc2ccco2)cc1	3%	11µM*	3.2µM*	-33
Cc1cc2cc(CNC(=O)c3cccc([N+](=O)[O-])c3)ccc2[nH]1	-2%	14µM*	?	1
CCOc1cc(/C=C2\N=C(C)OC2=O)cc(Br)c1OCCc1ccccc1	-19%	12%	?	.
CCCCCCn1c(-c2ccco2)nc2oc3cc(OC)ccc3c(=O)c2c1=O	-3%	13µM*	-10%	-37
SMILES	Cruzain inh Det	NS1 inh	Cruzain noTriton	Flu NS1 inh	others
CCCCC/C=C\C/C=C\C/C=C\C/C=C\CCCC(=O)N[C@H](C)CO	6%	.	7%	.
COc1ccc(N2CSC3=C(C#N)C(c4ccc(OC)c(OC)c4)CC(=O)N3C2)c(OC)c1 (stereo not given)	-12%	0%	-15%	.
S=C(Nc1ccc(OCc2ccccc2)cc1)Nc1cccc(Cl)c1Cl	-5%	?	?	.
CCOC(=O)c1cc(-c2ccccc2)sc1NC(=O)CN1C(=O)NC(CC)(c2ccc(F)cc2)C1=O (stereo not given)	1%	11µM*	10µM*	-24
CCCCCCc1nc2ccccc2c(=O)n1NC(=O)c1c(O)c2c(n(CC(C)C)c1=O)CCCC2	-8%	0.4µM*	?	-15
COCCN(CCOC)c1nc(C)nc2c1nc(-c1ccccc1)n2CCN1CCCC1	0%	.	-4%	.
Cc1nc(NC2CCCCC2)c2nc(-c3ccccc3)n(CCCN3CCCCC3C)c2n1 (stereo not given)	4%	.	1%	.
O=C(NCc1ccc2[nH]c3c(c2c1)CCCC3)c1ccc(S(=O)(=O)N2CCOCC2)cc1	-5%	?	8%	.
CCc1c(C)c2cc3c(c(C)c2oc1=O)OCN(CCc1ccccc1F)C3	-6%	.	-3%	.
Cc1cc2ccccc2n1CCNC(=O)c1ccc(S(=O)(=O)N2CCCCC2)cc1	1%	11µM*	?	0
COc1cccc(/C=C2\C(=O)N(c3cccc(C)c3)C(=O)c3ccccc32)c1	3%	?	-21%	?
COc1cccc2cc(-c3nc(-c4ccc(Cl)cc4)cs3)c(=O)oc12	5%	.	19%	.
Cc1ccc(-n2nc3ccc(NC(=O)c4ccc5c(c4)OCO5)cc3n2)cc1	-1%	11%	-6%	.
COc1ccc(OC)c(S(=O)(=O)N(C)CC(=O)O)c1	0%	1.8µM*	11%	4
Cc1ccc(C(=O)CSc2nn3c(=O)c(C(C)(C)C)nnc3s2)cc1	-9%	20%	4%	.
CC(Nc1nc(-c2cccc(Br)c2)cs1)c1nc2cc(Cl)c(N3CCCCC3)cc2n1CCOCCO (stereo not given)	.	10µM*	.	-9
CN1CCN(c2ncc3nc(-c4cc(F)cc(F)c4)c(=O)n(C)c3n2)CC1	-7%	.	24%	.
C/C=C1/C2C=C(C)CC1(N)c1ccc(=O)[nH]c1C2 (stereo not given)	2%	.	5%	.
Cc1ccc(-n2ncc3c(=O)n(Cc4cccc(Cl)c4)cnc32)cc1C	0%	.	15%	.
CCOC(=O)CC(NC(=O)c1cc2cc(Cl)ccc2oc1=O)c1ccc(C)cc1 (stereo not given)	-1%	.	-4%	.
COc1ccc(O)c(/C=N/NC(=O)c2ccc(CSc3nc(C)cc(C)n3)cc2)c1	-4%	19%	7%	.
CN(C)c1ccc(C(CNC(=O)c2ccccc2)c2c[nH]c3ccccc23)cc1 (stereo not given)	-10%	13µM*	?	?
COc1ccc(NCc2cc3cc4c(cc3n(CC(=O)Nc3ccc(C)cc3C)c2=O)OCO4)cc1	-7%	.	?	.
Cc1cccc(C)c1NC(=O)c1cn(-c2ccccc2)nc1-c1ccccc1	-6%	-1%	4%	.
O=C(Nc1nc(-c2ccccc2)cs1)C1CCCCN1S(=O)(=O)c1ccccc1 (stereo not given)	-11%	-16%	?	.
SMILES	Cruzain inh Det	NS1 inh	Cruzain noTriton	Flu NS1 inh	others
CCCn1c(-c2ccc(F)cc2)nc2c(N3CCN(C)CC3)nc(C)nc21	-6%	.	-5%	.
CC1(C)CC2CC(C)(CN2S(=O)(=O)c2ccc(C(=O)Nc3ccc(S(=O)(=O)N4CCOCC4)cc3)cc2)C1 (stereo not given)	-5%	5%	-2%	.
CC1CCN(C(=O)Cn2c(=O)n(Cc3ccc4c(c3)OCO4)c(=O)c3ccccc32)CC1	0%	-8%	-16%	.
COc1ccc(C(=O)N/N=C/c2sc(N3CCOCC3)nc2-c2ccccc2)cc1OC	.	-6%	.	.
Cn1c(C(=O)N2CCOCC2)cc2c(=O)n3ccccc3nc21	.	8%	.	.
Cc1csc(NC(=O)CCn2c(=O)oc3ccccc32)n1	-1%	4%	-7%	.
Fc1ccc(C2=CC(c3cccs3)n3nnnc3N2)cc1 (stereo not given)	.	7%	.	.
O=C(NCc1ccc(/C=N\NC(=O)C(=O)Nc2ccccc2Br)o1)C(=O)Nc1ccccc1	.	14%	.	.
